Test results published in PubChem BioAssay (NCATS).
Where “and” joins values, the source holds several entries; their conditions need not be identical. Identical values can stand only once. Records with an inconclusive call do not appear. More than one record can exist for a structure, and the calls need not agree. Calls of active or inactive are those of the source. Unless noted, calls come from the whole dose curve.

Legend:
[1] = AP1 Signaling Pathway (AID 357; active = well fitted curve in either direction with a large enough effect, not every such curve was filed as active;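 note: ME-180 reporter cells stimulated with EGF at its EC50 level; % is set by controls: 0 for no effect and ±100 for the full control effect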); details: ME-180 AP-1-bla reporter, EGF-induced, beta-lactamase ratio, 5 h; at 38 µM (top of the series)
Outline: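 In this screen, ME-180 cells in Opti-MEM with 0.5% dialyzed FBS received EC50 EGF and compound titrations for 5 h. AP-1 reporter beta-lactamase was detected via CCF4 ratio, giving AC50 for positive and negative modulators.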

[2] = NFAT Signaling Pathway (AID 444; active = well fitted curve in either direction with a large enough effect, not every such curve was filed as active;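 note: carbachol stimulus at about its EC50 of 1 µM final; % is set by controls: 0 for no effect and ±100 for the full control effect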); details: Jurkat NFAT-bla M1, carbachol, beta-lactamase ratio, 5 h; at 38 µM (top of the series)
Outline: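 Jurkat cells with NFAT-driven β-lactamase reporter and co-expressed M1 receptor, stimulated with carbachol (final 1 uM, ~EC50), compound titration, 5 h at 37 °C. CCF4 loaded 1 h at RT; 460/530 nm ratio gave %activity and AC50.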

[3] = Stat Signaling Pathway (AID 446; active = well fitted curve in either direction with a large enough effect, not every such curve was filed as active;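 note: ME-180 cervical cancer cells given 40 pM IL-6 alongside compound; SIE-controlled beta-lactamase reporter measured as 460/530 nm FRET emission ratio; % is set by controls: 0 for no effect and ±100 for the full control effect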); details: ME-180 (cervical carcinoma) SIE beta-lactamase reporter, IL-6 stimulated, 5 h; at 38 µM (top of the series)
Outline: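 Emission at 460 and 530 nm (excitation 405 nm) reports SIE-controlled beta-lactamase in ME-180 cells. Cells received compound with 40 pM IL-6 for 5 hrs at 37 C; data scaled between 300 pM IL-6 and 125 nM JAK-inhibitor controls.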

[4] = biological target: Cytochrome P450 1A2 (Homo sapiens) (UniProt P05177); test: p450-cyp1a2 (AID 410); details: recombinant CYP1A2, luciferin-ME demethylation, luminescence; series mostly up to 57 µM; note: potency is the fitted concentration of half-maximal effect;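 for activity change, negative = inhibition: -100% = full effect of reference inhibitor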
Sequence of Cytochrome P450 1A2 (Homo sapiens) (P05177 whole entry, looked up): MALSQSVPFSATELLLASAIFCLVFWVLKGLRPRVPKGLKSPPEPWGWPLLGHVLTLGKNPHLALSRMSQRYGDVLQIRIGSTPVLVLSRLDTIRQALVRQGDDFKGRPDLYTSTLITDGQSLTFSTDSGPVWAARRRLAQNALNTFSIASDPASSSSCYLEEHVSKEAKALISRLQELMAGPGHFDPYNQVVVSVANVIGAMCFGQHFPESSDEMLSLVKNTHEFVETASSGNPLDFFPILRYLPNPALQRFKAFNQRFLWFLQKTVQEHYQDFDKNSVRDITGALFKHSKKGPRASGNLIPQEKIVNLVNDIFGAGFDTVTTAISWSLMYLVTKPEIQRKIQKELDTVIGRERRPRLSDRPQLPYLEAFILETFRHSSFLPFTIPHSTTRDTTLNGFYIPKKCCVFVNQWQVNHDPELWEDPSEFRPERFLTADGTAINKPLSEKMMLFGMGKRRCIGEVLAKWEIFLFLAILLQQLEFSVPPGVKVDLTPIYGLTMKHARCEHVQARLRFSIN
Outline: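 Luminescent demethylation readout: Luciferin-ME (100uM, equal to Km) turned over by 20nM CYP1A2 for 60 min at room temperature after NADPH regeneration addition, following 10 min compound preincubation. Normalization used 57 uM furafylline as full inhibition.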

[5] = Cell Viability - BJ (AID 421); details: BJ fibroblast viability, qHTS;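 note: potency is the fitted concentration of half-maximal effect; cells exposed to compound for 40 hours at 37 °C before readout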
Outline: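 Cytotoxicity in human BJ foreskin fibroblasts is scored as loss of cellular ATP after a 40-hour exposure, measured by luciferase luminescence. Controls are DMSO and 100 uM tamoxifen.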

[6] = Cell Viability - Jurkat (AID 426;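 active = dose-dependent loss of cell ATP signal giving a full or clear fitted curve, ranked by lower potency value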;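 note: potency is the fitted concentration of half-maximal effect; cells exposed to compound for 40 hours at 37 °C before ATP read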); details: qHTS
Outline: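 Cytotoxicity taken as drop in cellular ATP (CellTiter-Glo luminescence, 20 min room temperature) after 40 hr, 37C treatment of 5000 Jurkat Clone E6-1 cells per well; concentration-response fitted with Hill equation for AC50.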

[7] = Cell Viability - Hek293 (AID 427;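 active = compounds whose dose-response curve shows a full or clear partial loss of cell viability, called from curve shape rather than a numeric limit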;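 note: potency is the fitted concentration of half-maximal effect; cells exposed to compound for 40 hours at 37 °C before reading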); details: qHTS
Outline: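 qHTS, human embryonic kidney (adenovirus-transformed) cells; 40 hr cpd, 37 °C; CellTiter-Glo ATP luminescence. Norm: DMSO = 0, 100 uM tamoxifen = 100% inhibition. Hill-fit AC50.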

[8] = Cell Viability - MRC5 (AID 434); details: MRC5 lung fibroblast viability, qHTS;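 note: potency is the fitted concentration of half-maximal effect; cells exposed to compound for 40 hours at 37 °C; potency reflects cytotoxicity seen as loss of intracellular ATP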
Outline: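 ATP luminescence read-out (CellTiter-Glo, 20 min RT) after 40 hr, 37 °C compound exposure of 1500 MRC5 cells/well. Data normalized to DMSO (basal) and 100 uM tamoxifen (100% inhibition); AC50 from standard Hill equation.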

[9] = Cell Viability - HepG2 (AID 433); details: qHTS;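 note: potency is the fitted concentration of half-maximal effect; potency for ATP loss meaning cytotoxicity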
Outline: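 Cytotoxicity is scored as loss of intracellular ATP in HepG2 cells exposed to compounds for 40 h. Concentration-response curves, normalized to DMSO and 100 uM tamoxifen, give AC50 values.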

[10] = Cell Viability - SK-N-SH (AID 435); details: SK-N-SH neuroblastoma cell viability qHTS;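 note: potency is the fitted concentration of half-maximal effect; compound exposure lasted 40 h at 37 °C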
Outline: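 Cells seeded at 1500 per well and incubated 5 hr at 37 °C. Compound added, then 40 hr at 37 °C. CellTiter-Glo added, 20 min at room temperature, luminescence read.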

CNCCc1ccc(O)c(O)c1
activity change, negative = inhibition [1]: -12.9% (inactive)
activity change, negative = inhibition [2]: 4.43% (inactive)
activity, negative = inhibition [3]: -23.7% (inactive)

C[C@]12N[C@H](Cc3ccccc31)c1ccccc12
activity change, negative = inhibition [1]: -6.02% (inactive) and 8.41% (inactive)
Potency [4]: inactive
activity change, negative = inhibition [2]: -11.3% (inactive) and -3.27% (inactive)
activity, negative = inhibition [3]: 16.1% (inactive) and 6.66% (inactive)

Nc1ccc(Cl)cc1N
Potency [5]: > 92 µM (inactive)
Potency [6]: 4.05 µM (active)
Potency [7]: > 92 µM (inactive)
Potency [8]: > 92 µM (inactive)

O=C(O)COc1ccccc1
Potency [5]: > 92 µM (inactive)
Potency [6]: > 92 µM (inactive)
Potency [7]: > 92 µM (inactive)
Potency [9]: > 92 µM (inactive)
Potency [8]: > 92 µM (inactive)
Potency [10]: > 92 µM (inactive)

O=C(O)C(Cl)Cl
Potency [5]: > 92 µM (inactive)
Potency [6]: > 92 µM (inactive)
Potency [7]: > 92 µM (inactive)
Potency [9]: > 92 µM (inactive)
Potency [8]: > 92 µM (inactive)
Potency [10]: > 92 µM (inactive)

O=[N+]([O-])c1cc([N+](=O)[O-])c2ccccc2c1
Potency [5]: > 92 µM (inactive)
Potency [6]: > 92 µM (inactive)
Potency [7]: > 92 µM (inactive)
Potency [9]: > 92 µM (inactive)
Potency [8]: > 92 µM (inactive)
Potency [10]: > 92 µM (inactive)

COC(C)(C)CCCC(C)C/C=C/C(C)=C/C(=O)OC(C)C (stereo not drawn)
Potency [5]: > 92 µM (inactive)
Potency [6]: > 92 µM (inactive)
Potency [7]: > 92 µM (inactive)
Potency [9]: > 92 µM (inactive)
Potency [8]: > 92 µM (inactive)
Potency [10]: > 92 µM (inactive)

O=[N+]([O-])c1c2ccccc2cc2ccccc12
Potency [5]: > 92 µM (inactive)
Potency [6]: > 92 µM (inactive)
Potency [7]: > 92 µM (inactive)
Potency [9]: > 92 µM (inactive)
Potency [8]: > 92 µM (inactive)
Potency [10]: > 92 µM (inactive)

Nc1ccc([N+](=O)[O-])cc1
Potency [5]: > 92 µM (inactive)
Potency [6]: > 92 µM (inactive)
Potency [7]: > 92 µM (inactive)
Potency [9]: > 92 µM (inactive)
Potency [8]: > 92 µM (inactive)
Potency [10]: > 92 µM (inactive)

COc1ccc(C(c2ccc(OC)cc2)C(Cl)(Cl)Cl)cc1
Potency [5]: > 92 µM (inactive)
Potency [9]: > 92 µM (inactive)
Potency [8]: > 92 µM (inactive)
Potency [10]: > 92 µM (inactive)

Nc1ccc(Sc2ccc(N)cc2)cc1
Potency [5]: > 92 µM (inactive)
Potency [6]: > 92 µM (inactive)
Potency [7]: > 92 µM (inactive)
Potency [9]: > 92 µM (inactive)
Potency [8]: > 92 µM (inactive)
Potency [10]: > 92 µM (inactive)

COC(=O)[C@@H](N)CCCN=C(N)N[N+](=O)[O-]
Potency [4]: inactive

C1CCC(NC2CCCCC2)CC1
Potency [5]: > 92 µM (inactive)
Potency [6]: > 92 µM (inactive)
Potency [7]: > 92 µM (inactive)
Potency [9]: > 92 µM (inactive)
Potency [8]: > 92 µM (inactive)
Potency [10]: > 92 µM (inactive)

Cc1c(C(=O)c2cccc3ccccc23)c2cccc3c2n1[C@H](CN1CCOCC1)CO3
activity change, negative = inhibition [2]: -21.8% (inactive)

Cc1nc(-c2ccc(-c3ccc(C(=O)N4CCc5cc6c(cc54)C4(CCN(C)CC4)CO6)cc3)c(C)c2)no1
Potency [4]: inactive and 39.8 µM (active)

CC(=O)[O][Hg][c]1ccccc1
Potency [5]: 5.56 µM (active)
Potency [6]: 0.47 µM (active)
Potency [7]: 2.24 µM (active)
Potency [9]: 25.1 µM (active)
Potency [8]: 10.9 µM (active)
Potency [10]: 2.17 µM (active)

CN(C)NC(=O)CCC(=O)O
Potency [5]: > 92 µM (inactive)
Potency [6]: > 92 µM (inactive)
Potency [7]: > 92 µM (inactive)
Potency [9]: > 92 µM (inactive)
Potency [8]: > 92 µM (inactive)
Potency [10]: > 92 µM (inactive)

CCCCOC(=O)c1ccccc1C(=O)OCc1ccccc1
Potency [5]: > 92 µM (inactive)
Potency [6]: > 92 µM (inactive)
Potency [7]: > 92 µM (inactive)
Potency [9]: > 92 µM (inactive)
Potency [8]: > 92 µM (inactive)
Potency [10]: > 92 µM (inactive)

O=[N+]([O-])c1c(Cl)c(Cl)cc(Cl)c1Cl
Potency [5]: > 92 µM (inactive)
Potency [6]: > 92 µM (inactive)
Potency [7]: > 92 µM (inactive)
Potency [9]: > 92 µM (inactive)
Potency [8]: > 92 µM (inactive)
Potency [10]: > 92 µM (inactive)

CCOCCOC(C)=O
Potency [5]: > 92 µM (inactive)
Potency [6]: > 92 µM (inactive)
Potency [7]: > 92 µM (inactive)
Potency [9]: > 92 µM (inactive)
Potency [8]: > 92 µM (inactive)
Potency [10]: > 92 µM (inactive)

CCCCC(CC)COC(=O)c1ccccc1C(=O)OCC(CC)CCCC (stereo not drawn)
Potency [5]: > 92 µM (inactive)
Potency [6]: > 92 µM (inactive)
Potency [7]: > 92 µM (inactive)
Potency [9]: > 92 µM (inactive)
Potency [8]: > 92 µM (inactive)
Potency [10]: > 92 µM (inactive)

CCCCCCCCc1ccc(O)cc1
Potency [5]: > 92 µM (inactive)
Potency [6]: > 92 µM (inactive)
Potency [7]: > 92 µM (inactive)
Potency [9]: > 92 µM (inactive)
Potency [8]: > 92 µM (inactive)
Potency [10]: > 92 µM (inactive)
